Data on 28 molecules can be found in PubChem BioAssay.

Chain of Follistatin (Homo sapiens) (P19883 whole entry, looked up): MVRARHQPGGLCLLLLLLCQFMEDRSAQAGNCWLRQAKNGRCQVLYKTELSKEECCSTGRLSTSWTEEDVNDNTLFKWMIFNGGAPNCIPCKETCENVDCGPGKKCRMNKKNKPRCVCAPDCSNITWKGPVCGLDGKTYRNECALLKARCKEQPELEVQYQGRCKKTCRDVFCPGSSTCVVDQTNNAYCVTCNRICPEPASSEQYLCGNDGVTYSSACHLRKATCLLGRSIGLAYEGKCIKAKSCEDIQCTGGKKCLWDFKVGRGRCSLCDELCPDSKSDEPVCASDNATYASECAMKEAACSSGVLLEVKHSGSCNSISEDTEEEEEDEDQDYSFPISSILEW

The test addresses Follistatin (Homo sapiens) (UniProt P19883). As to the kind of experiment: FST protein binding to printed compounds – biochemical, small-molecule microarray, 635/667 nm fluorescence, primary screen (AID 1132). The note with it: 635 nm fluorescence, higher = more signal.
The molecule `C[C@@H]1ON(c2ccccc2)[C@H](c2ccccc2)[C@H]1C(=O)O` displayed a composite z-score of 1.3. Under `C[C@]1(C(=O)O)c2ccccc2C(=O)N(Cc2cc(F)cc(C(F)(F)F)c2)[C@H]1c1ccc(CO)cc1` stands 0.88; under `COCCOC(=O)N1C(=O)[C@@]2(c3cc(C#CCCO)ccc31)[C@H](c1ccccc1OCCO)N1[C@H](c3ccccc3)[C@H](c3ccccc3)OC(=O)[C@H]1[C@@H]2C(N)=O`, 1.02; under `O=C1[C@H]2C=C(I)[C@H](C[C@@H]2OCCCCCCO)[C@@]12CO2`, 1.12. The result for `C=CCOC(=O)[C@@H]1[C@H]2C(=O)O[C@H](c3ccccc3)[C@H](c3ccccc3)N2[C@H](c2ccc(OCCOC(=O)[C@H]3C[C@H]4C(=O)N[C@@H](CCCCN(C)C)C(=O)N4[C@H]3c3ccc(O)cc3)cc2)[C@@]12C(=O)Nc1ccc(I)cc12` reads 1.4; that for `O=C(NCc1ccccc1)[C@@H]1c2ccccc2C(=O)N(Cc2cc(C(F)(F)F)cc(C(F)(F)F)c2)[C@H]1c1ccc(CO)cc1`, 1.36. `CCCC[C@H]1C[C@@H]1[C@@H]1N(C(C)=O)[C@H](c2cccc(OC)c2)CC12CC2` came in with a composite z-score of -0.631. The result for `CCOC(=O)C1=CCC(c2cc3ccccc3[nH]2)N(CCN2CC(C(=O)OCC)=CCC2c2cc3ccccc3[nH]2)C1` (stereo not drawn) reads 0.748. The result for `C=C(CCCC)/C(=C/C[C@H](OC(C)=O)c1cccc(OCCO)c1)c1cnc2ccccc2c1` reads 0.389; that for `CCCN1C(=O)[C@@]2(c3ccc([N+](=O)[O-])cc3)CC(=O)N(CC34CC5CC(CC(C5)C3)C4)[C@@H]2c2ccc(CO)cc21`, 1.23. The result for `COc1ccc(C(O)C2C=CC3C(=O)N(c4ccccc4)C(=O)C3N2Nc2ccc(C#N)cc2)cc1OCc1ccccc1` (stereo not drawn) reads 0.636; that for `CC(C)NC(=O)[C@@]1(c2ccc([N+](=O)[O-])cc2)CC(=O)N(CC23CC4CC(CC(C4)C2)C3)[C@@H]1c1ccc(CO)cc1`, 1.35; that for `CC1=C([C@H](O)CCc2ccccc2)[C@H](CO)n2c(=O)n(-c3ccccc3)c(=O)n2C1`, 0.155. Take `O=C(NC1CC1)[C@@H]1c2ccccc2C(=O)N(Cc2cc(C(F)(F)F)cc(C(F)(F)F)c2)[C@H]1c1ccc(CO)cc1`: the composite z-score was found to be 0.755.

The molecule `COC(=O)[C@@]1(Cc2ccccc2)N=C(c2ccc(OCCCO)cc2)O[C@H]1c1ccccc1CN=[N+]=[N-]` displayed a composite z-score of 1.33. The result for `O=C1c2ccccc2[C@@]2(Cc3ccccc3N(Cc3ccccc3)C2=O)[C@H](c2ccc(CO)cc2)N1Cc1ccccc1Cl` reads -0.465.

Regarding `CC(C)C[C@H]1NC(=O)C([C@@H](C)OCc2ccccc2)NC(=O)[C@@]23C(=O)N[C@@H](Cc4ccccc4)C2[C@H](C)[C@@]2(C)O[C@H]2C3/C=C/C/C=C\CNC1=O` (stereo partly drawn), the composite z-score worked out at 1.24. The result for `CC(C)=CCCC(C)=CC(O)C1C=CC2C(=O)NC(=O)C2N1Nc1ccc(Cl)cc1Cl` (stereo not drawn) reads 1.29; that for `CCCCC(=C=CC[C@H](O)c1ccc(CO)o1)CCO`, 0.986. For the molecule `CCOC(=O)C1=CC[C@@H](c2ccccc2)N(S(=O)(=O)c2ccc(C)cc2)[C@H]1c1ccccc1I`, the composite z-score stood at 0.923. Under `[N-]=[N+]=Nc1ccccc1[C@@H]1OC(c2ccc(OCCCO)cc2)=N[C@]1(CCS(=O)(=O)c1ccccc1)C(=O)NCC(O)CO` (stereo partly drawn) stands 0.518. Under `N#Cc1ccc(NN2C(C(O)C3CC=CCC3)C=CC3C(=O)N(c4ccccc4)C(=O)C32)cc1` (stereo not drawn) stands 0.46; under `CC(C)C[C@@H]1NC(=O)[C@@]23C(=O)N[C@@H](Cc4ccccc4)C2[C@H](C)[C@@]2(C)O[C@H]2C3/C=C/C/C=C\CNC(=O)CNC1=O` (stereo partly drawn), 0.929. The result for `COc1ccc([Si](C)(C)[C@H]2[C@H](CC(=O)N3CCC[C@H]3CO)O[C@@]3(C(=O)N(Cc4ccc(N5CCCCC5=O)cc4)c4ccccc43)[C@@H]2C)cc1` reads 1.27; that for `C=CCC(OC(C)=O)[C@@H]1[C@@H](N(Cc2cccc3ccccc23)C(=O)Cc2ccc(OC)cc2)c2cc(OCCCO)ccc2N1C(=O)c1ccc2ccccc2c1` (stereo partly drawn), 0.792; that for `NC(=O)NCC#Cc1ccc2c(c1)[C@]1(C(=O)N2)[C@H](c2ccc(OCCO)cc2)N2[C@H](c3ccccc3)[C@H](c3ccccc3)OC(=O)[C@H]2[C@@H]1C(=O)O`, -0.044.

`O=C1O[C@H](c2ccccc2)[C@H](c2ccccc2)N2[C@H]1[C@@H](C(=O)N1CCN(c3ncccn3)CC1)[C@]1(C(=O)Nc3ccc(C#CCCO)cc31)[C@H]2c1ccc(O)cc1` came in with a composite z-score of 0.809. The result for `C=C(CCCC)/C(=C/C[C@H](OC(=O)c1ccncc1)c1cccc(OCCO)c1)c1cnc2ccccc2c1` reads 1.11.
